In the library only some 10% were active in any assay of this set; here they are far more common.
BAZ2B inh – BAZ2B (human) inhibition. AlphaScreen BAZ2B-H3K14Ac peptide displacement. Potency, µM (series often up to 114 µM), for inactives: top-dose activity change, negative = inhibition, actives largely listed as inhibitors. 360,000 tested, 4.4% active; also: % is scaled to controls: 0 for no effect and ±100 for the full control effect; nearly all actives have a fitted effect of over 60% in size
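BAZ2B (50 nM) with biotin-H3(5-23)K14Ac peptide (50 nM) in PBS pH 7.4, 0.01% Tween-20, preformed 30 min, then compound 30 min at room temperature; top concentration 110uM. AlphaScreen streptavidin donor/nickel chelate acceptor beads (10 ug/mL final), 20 min dark, signal read.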
G9a inh – G9a (human) methyltransferase inhibition | Q96KQ7 | G9a H3K9 monomethylation, AlphaScreen, 2 h | Potency, µM (highest dose often 102 µM), for the others: at the top dose activity, negative = inhibition, most hits filed as inhibitors | 350,000 tested, 8.8% active | AID 504332; also: % is scaled to controls: 0 for no effect and ±100 for the full control effect; nearly all actives have a fitted effect of over 75% in size
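G9a (20 nM) preincubated 15 min RT with compounds, then 500 nM biotinylated H3K9 peptide and 20 uM SAM added; 2 h RT reaction. Monomethyl-H3K9 product detected by AlphaScreen with anti-H3K9me1 antibody, streptavidin donor and anti-rabbit IgG acceptor beads.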
HP1b binding inh – HP1-beta chromodomain-methylated histone interaction inhibition; AlphaScreen HP1-beta / biotin-H3K9me3 peptide binding; Potency, µM (series often up to 114 µM), without a hit: top-dose activity change, negative = inhibition, usual class: inhibitors; 390,000 tested, 0.56% active; also: nearly all actives have a fitted effect of over 70% in size
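Compound inhibition of the preformed complex between 50 nM HP1-beta and 50 nM biotinylated H3K9me3 peptide was read by AlphaScreen. Buffer was PBS pH 7.4 with 0.01% Tween-20. Incubations ran 30 min at room temperature, with 10 ug/mL donor/acceptor beads.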
L3MBTL1 block – L3MBTL1 (human) inhibition | Q9Y468 | AlphaScreen L3MBTL1–H3K9me1 peptide binding | Potency, µM (titrated, usually from 57.1 µM), for the others: top-dose activity, negative = inhibition, actives largely listed as inhibitors | 230,000 tested, 0.66% active; also: % is scaled to controls: 0 for no effect and ±100 for the full control effect; nearly all actives have a fitted effect of over 60% in size
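AlphaScreen assay: L3MBTL1 (50 nM final) was preincubated 30 min at room temperature with biotinylated H3(1-15)K9me1 peptide (75 nM final), then 30 min with library compounds; streptavidin donor and nickel chelate acceptor beads (10 ug/mL final) added, 30 min dark.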
GLS inh – blocks human kidney-isoform glutaminase activity. Potency, µM (series often up to 45.5 µM), inactives show at the top dose activity change, negative = inhibition, most hits filed as inhibitors. GLS enzymatic activity, qHTS titration. O94925. 410,000 tested, 0.21% active; also: % is scaled to controls: 0 for no effect and ±100 for the full control effect
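hKGA; 45 mM KH2PO4 pH 8.2 + 0.02% Tween-20; cpd via pin tool; 1 mM Gln soln; GluOx/HRP/Amplex Red; RT 30 min; fluor. t0 & final.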
JMJD2A Tudor inh – blocks the human JMJD2A Tudor domain. AlphaScreen JMJD2A-Tudor / H3K4me3 peptide binding. Potency, µM (series often up to 114 µM), for inactives: at the top dose activity change, negative = inhibition, hits mostly inhibitors. AID 504339. 390,000 tested, 4.4% active; also: % is scaled to controls: 0 for no effect and ±100 for the full control effect; nearly all actives have a fitted effect of over 50% in size
* marks the source's active call; other numbers are inactive results; ? = inconclusive; · = no result given; ! = a repeat was not active; [ ] = another dose, or the depositor's remark. Calls follow the shape of the dose curve; as a rule, active = well fitted curve in the direction sought with a large enough effect; inconclusive = small, poorly fitted or top-dose-only effect, or another doubt; inactive = no such curve, though single readings can be large; an effect the other way counts as inactive or inconclusive. Potency is read from the fitted curve at half-maximal effect.

SMILES	BAZ2B inh	G9a inh	HP1b binding inh	L3MBTL1 block	GLS inh	JMJD2A Tudor inh
Cc1ccc(C(=O)OCC(=O)Nc2sccc2C(N)=O)cc1NC(=O)c1ccco1	-34%	0.89µM*	26%	·	-4%	-12%[57.1 µM]
Cc1nc(-c2ccc(Cl)cc2)sc1CCNC(=O)c1ccc(C(F)(F)F)cc1	-2%	10%[59 µM]	10%[57 µM]	·	-6%	-6%
Cc1ccc(CNc2ccc(-c3nc(C(C)C)no3)cc2[N+](=O)[O-])cc1	-1%	-8%[59 µM]	9%	·	-9%	-16%
CC(Oc1ccccc1Cl)C(=O)Nc1ccc(S(=O)(=O)N2CCN(C)CC2)cc1 (stereo not given)	·	·	-16%[57 µM]	·	-8%	50µM*
O=C(CNCc1ccco1)Nc1cc(S(=O)(=O)N2CCOCC2)ccc1N1CCOCC1	·	·	?	-1%	8%	18µM*
O=[N+]([O-])c1ccc(C(O)CN2CCOCC2)cc1 (stereo not given)	-3%	10%	-12%	·	0%	-11%
S=c1[nH]c2ccccc2n1CCOc1ccccc1	12%	·	-24%	25%	-10%	?
CCOC(=O)N1CCN(Cc2c(O)ccc3ccccc23)CC1	0%	?	?	-7%	-1%	?
Cc1ccc(C2=NN=C(NC(=O)C(F)(F)F)SC2)cc1	-2%	28µM*	-3%	1%	1%	-29%
O=C(OCC(=O)N1N=C(c2ccc(Cl)cc2)CC1c1ccco1)c1cccnc1 (stereo not given)	·	·	?	-91%	-7%	35µM*
C=CCOc1ccccc1/C=c1\sc2nc(=O)c(C)nn2c1=O	?	?	-7%	?	-15%	?
COc1ccc2[nH]c(=O)c(-c3nnn(-c4ccc(F)cc4)n3)cc2c1	·	·	65%	·	15%	?
CCC(CC)NC(=O)c1ccc(NS(=O)(=O)c2ccc3[nH]c(=O)[nH]c3c2)cc1	?	·	30%	·	-5%	-14%
CCc1nnc(NC(=O)CN2CCN(c3ccccc3OC)CC2)s1	18%	?	?	3%	-20%	56µM*
CCCCN(CCCC)CCNC(=O)Cn1nc(CC)n2c(cc3sc(C)cc32)c1=O	-5%	-10%[59 µM]	17%	·	-7%	-18%
O=C(O)CCc1ccc(-c2ccc(Br)cc2)n1Cc1ccco1	50µM*	?	-16%	-22%	-13%	79µM*
COCCNC(=O)CCCn1c(SCC(=O)Nc2cccc(C)c2)nc2c(sc3ccccc32)c1=O	?	1%[59 µM]	41%	·	0%	2%
COC(=O)c1c(C)[nH]c(C)c1-c1cccc([N+](=O)[O-])c1	?	56µM*	-17%	·	-3%	-34%
Cc1ccc(S(=O)(=O)N(C)/N=C2/C(=O)N(CC(=O)O)c3ccccc32)cc1	-3%	14µM*	-13%	·	-5%	?
COC(=O)c1c(NC(=O)CN2C(=O)C(=O)N(CC(C)C)C2=O)sc2c1CCCCC2	-38%	5%[59 µM]	-18%	-17%	4%	-27%
CSc1ccc2c(c1)N(CC[C@H]1CCCCN1C)c1ccccc1S2	·	11µM*	·	·	·	·
O=S(=O)(NCc1ccc(Cl)cc1)c1ccc(Cl)nc1	-31%	71%[59 µM]	37%	7%	8%	14%
CCn1c(=O)cc(SCC(=O)NCc2ccc(F)cc2Cl)c2ccccc21	-3%[57.1 µM]	-2%[59 µM]	31%	·	-5%	-3%
CNC(=O)c1ccc(CSc2nc3cccnc3n2Cc2cccc(F)c2)cc1	-27%	-21%[59 µM]	19%	·	8%	-10%
O=C(O)c1cc(S(=O)(=O)Nc2cc(Cl)ccc2Oc2ccccc2)ccc1O	-33%	16µM*	10%	1%	11%	-35%
SMILES	BAZ2B inh	G9a inh	HP1b binding inh	L3MBTL1 block	GLS inh	JMJD2A Tudor inh
CN(C)c1ccc(C(=C2C=CC(=[N+](C)C)C=C2)c2ccccc2)cc1	·	11µM*	·	·	26%	·
CCN(CC)S(=O)(=O)c1ccc2c(c1)N(CC(=O)Nc1ccc(C)cc1C)C(=O)C1CCCN21 (stereo not given)	-15%	14µM*	50%	·	3%	-16%
CCOC(=O)c1cc(-c2ccc(F)cc2)n(CCC(=O)Nc2ccccc2OC)c1C	-32%	-43%[59 µM]	-13%	·	-8%	?
Cc1ccc(CO)cc1Nc1ncnc2onc(-c3ccc(F)cc3)c12	-3%	6%[59 µM]	20%	·	0%	-12%
Nn1c(Cc2ccc(F)cc2)n[nH]c1=S	·	3.5µM*	-16%	2%	-9%	4.5µM*
Brc1cc2c(cc1/C=N/Nc1nc3ccccc3s1)OCO2	1%	25%	23%	0%	14%	-28%
COc1cccc(NC(=O)COC(=O)COc2ccccc2[N+](=O)[O-])c1	-33%	-12%[59 µM]	5%	-11%	-1%	-28%
CCC(C)NCCOc1cccc(Br)c1 (stereo not given)	-26%	8.9µM*	?	4%	1%	4.5µM*
Cc1cccc2sc(N(CCCN(C)C)C(=O)c3ccc4ncsc4c3)nc12	-37%	32µM*	-5%[57 µM]	·	0%	?
O=C(CCN1C(=O)/C(=C/c2cccs2)SC1=S)Nc1ccc(C(=O)O)c(O)c1	56µM*	45µM*	27%	·	10%	7%
Cc1ccc(CN2C(=O)C3CCCN3c3ccc(S(=O)(=O)N4CCOCC4)cc32)cc1 (stereo not given)	-6%	13µM*	·	-3%	·	·
COc1ccc(-c2nc(C)ncc2N=Nc2ccccc2)cc1	11µM*	?	-80%	?	2%	45µM*
Clc1ccccc1CSc1nnc(-c2ccncc2)o1	-2%	47%	33%	5%	-4%	-11%
CCc1ccccc1NC(=O)Cn1nc(C)n2cccc2c1=O	-28%	11%	11%[57 µM]	·	2%	-34%
COc1ccc2c(c1)S(=O)(=O)c1ccccc1N2	-2%	14%	27%	3%	15%	-19%
O.O=C([O-])CC([S-])C(=O)[O-].[Au+].[Na+].[Na+] (stereo not given)	·	·	·	·	2%	·
C/C(=N/NC(=O)COc1cc(C)ccc1C(C)C)C(=O)O	-3%	?	51%	·	1%	-20%
O=C(C1CCC1)N1CCc2cc(S(=O)(=O)NCCc3ccccc3)ccc21	·	-38%[59 µM]	27%	·	10%	-15%
COc1ccc(S(=O)(=O)Oc2ccccc2C(=S)N2CCOCC2)cc1	-18%	25µM*	·	·	·	·
Cc1csc(CN(C)C(=O)CC2C(=O)NCCN2Cc2ccc(-c3ccccc3)cc2)n1 (stereo not given)	-7%	·	2%[57 µM]	6%	21%	-32%
CCc1ccccc1N(C)C(=O)c1nn(C)c2c1CSc1ccccc1-2	4%	-36%[59 µM]	46%	·	2%	4%
CCOC(=O)C1=C(C)N=c2s/c(=C/c3ccc(OCC(=O)O)c(OC)c3)c(=O)n2C1c1ccc(Cl)cc1 (stereo not given)	·	·	32µM*	·	?	20µM*
